Reference: the supplement of paper PMC3342239
Counter-ions that a name gives are not always drawn.

Test system: Saccharomyces cerevisiae
Assay: fraction of cells in G1 phase (DNA content, flow cytometry); higher = more cells with unreplicated DNA (G1 delay)
Conditions: temperature: 30 C; YPD; JTY2953 pdr5 snq2 (sensitized); drug added to: cultures diluted from stationary phase; 6-7 h
Protocol: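 S. cerevisiae cultures in YPD at 30°C were treated with each drug of the Enzo FDA-approved library at 20 µg/ml (final µM given per drug). Cells were fixed after 6–7 h (S1) or 6 h (S2), or after 4.33 h for BY4741 (S3), then stained with SYTOX Green. %G1 is the Dean-Jett-Fox G1 peak area divided by the G1+G2/M peak areas, written as a fraction and averaged over at least two independent experiments. DMSO reference: mean ~0.49; >0.60 is called High G1 and <0.3876 Low G1. Scale: lower means mitotic delay.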

Row | SMILES | fraction of cells in G1 phase
1 | CN1C[C@@H](NS(=O)(=O)N(C)C)C[C@@H]2c3cccc4c3c(cn4C)C[C@H]21 [Mesulergine HCl] (55.1728 µM) | 0.547
2 | N[C@@H]1C[C@H]1c1ccccc1.N[C@H]1C[C@@H]1c1ccccc1 [Tranylcypromine] (150.156 µM) | 0.531
3 | CCC1(c2ccc(N)cc2)CCC(=O)NC1=O (racemic) [Dl-aminoglutethimide] (86.1012 µM) | 0.476
4 | C[C@]12CCC(=O)C(O)=C1CC[C@@H]1[C@@H]2CC[C@]2(C)C(=O)CC[C@@H]12 [Formestane] (66.1338 µM) | 0.566
5 | CC[C@H](C)[C@H]1O[C@]2(C=C[C@@H]1C)C[C@@H]1C[C@@H](C/C=C(\C)[C@@H](O[C@H]3C[C@H](OC)[C@@H](O[C@H]4C[C@H](OC)[C@@H](O)[C@H](C)O4)[C@H](C)O3)[C@@H](C)/C=C/C=C3\CO[C@@H]4[C@H](O)C(C)=C[C@@H](C(=O)O1)[C@]34O)O2.CO[C@H]1C[C@H](O[C@H]2[C@H](C)O[C@@H](O[C@@H]3/C(C)=C/C[C@@H]4C[C@@H](C[C@]5(C=C[C@H](C)[C@@H](C(C)C)O5)O4)OC(=O)[C@@H]4C=C(C)[C@@H](O)[C@H]5OC/C(=C\C=C\[C@@H]3C)[C@]54O)C[C@@H]2OC)O[C@@H](C)[C@@H]1O [Abamectin] (22.9069 µM) | 0.516
6 | C#C[C@]1(O)CC[C@H]2[C@@H]3CCC4=CC(=O)CC[C@]4(C)[C@H]3CC[C@@]21C [Ethisterone] (64.009 µM) | 0.462
